# Reference: PubChem BioAssay (NCI)
# Compounds without any hit were thinned out: in the full panel of roughly 79,000, 15% have a hit. A number with no mark means an inactive call. Active and inactive are the calls of the source. Rule as the data show it: active = growth inhibition above about 70%; inactive = the rest.
# Test: NCI Yeast Anticancer Drug Screen. Data for the mlh1 rad18 strain (AID 175)
# Conditions: S. cerevisiae mlh1 rad18 strain growth inhibition; at 50.0 µM; hits give high values
# In short: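 Vehicle-treated cultures served as the reference for growth inhibition in a yeast strain carrying DNA damage repair alterations exposed to each compound.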
row,Compound,growth inhibition
1,COc1ccc(C(=O)c2cc3c(ccc4ccccc43)oc2=O)cc1,-7.45%
2,CC(C)NC(=O)OCc1c(COC(=O)NC(C)C)c(S(=O)(=O)c2ccccc2)n2c1CCC2,25.6%
3,Cc1ccnc(NC(=O)Nc2ccccc2Cl)c1,12%
4,c1ccc2c(c1)NC(N1CCCCC1)=Nc1ncncc1-2,2%
5,O=S(O)CCCSSSCCCS(=O)O,38.6%
6,CC(=O)c1ccccc1C(=O)O,-9.55%
7,CC1(O)OC(=O)c2ccc3ccccc3c21 (stereo not given),11%
8,CC(=O)CC(=O)Nc1cccc(C)n1,7.25%
9,CCCCCCCCCC(=O)Oc1cccc2onc(C)c12,-10.8%
10,Cc1ccc(C(C)C)c(OC(=O)NCCCCCCNC(=O)Oc2cc(C)ccc2C(C)C)c1,9.05%
11,CC1(C)CCC23CCC4(C)C(CCC5C6(C)CCC(=O)C(C)(C)C6CCC54C)C2C1OC3 (stereo not given),-5.1%
12,CN(C)S(=O)(=O)c1ccc(CCc2ccc(S(=O)(=O)N(C)C)cc2)cc1,6.2%
13,CC(=O)CC(C)(C)NC(=S)NCCO,-13.4%
14,C[n+]1c(/C=C/C=C/c2ccccc2)oc2ccccc21,9.7%
15,C/C(=C\Cc1cc(O)c(C)cc1O)CC/C=C(\C)Cc1cc(C)co1,-8.75%
16,CCC(=O)Oc1ccc([N+](=O)[O-])cc1[N+](=O)[O-],21.6%
17,O=[N+]([O-])c1ccc(N/N=C2\C=C(c3ccccc3)C(c3ccccc3)C2)c([N+](=O)[O-])c1 (stereo not given),-14.2%
18,CC1=C(C(=O)CC(=O)C(=O)Nc2ccc(C)cc2C)Sc2ccccc2N1,24.6%
19,CCCCCCCCCCCCCCCC(=O)O,-34.9%
20,CCC1(N=[N+]=[N-])C(=O)c2ccccc2N(c2ccccc2)C1=O (stereo not given),-19.4%

row,Compound,growth inhibition
1,Cc1[nH]c(=O)nc(CC(O)(c2ccccc2)c2ccccc2)c1-c1ccccc1,-26.1%
2,Cc1ccc(-n2c(C)n[nH]c2=O)cc1,3.2%
3,O=C1/C(=C/c2ccc(O)cc2)CCC1CNc1ccc(Cl)cc1 (stereo not given),39.9%
4,CCOC(=O)C1=C(Nc2ccc(Cl)cc2Cl)OC/C1=N\NS(=O)(=O)c1ccc(C)cc1,3.3%
5,CCCc1cc(C)cc(N=Cc2ccccc2)c1O,97.2% (active)
6,CCCCCCCCCCS(=O)(=O)CC(=O)O,-3.6%
7,c1ccc2c(c1)ncc1cccn12,1.25%
8,CN1CC(O)CN(C)C1=S,-5%
9,COc1ccc(NC(=O)CC(=O)N2N=C(N(CCC#N)c3ccc(Cl)cc3)CC2c2ccccc2)cc1 (stereo not given),-6.05%
10,O=c1[nH]c2nc3ccccc3c(=O)n2/c1=C/c1ccco1,3.95%
11,CCN1CCCC1CO (stereo not given),6.65%
12,NCCN1C(=O)c2ccccc2C1(O)c1ccc(Cl)cc1 (stereo not given),-0.65%
13,CC(=O)Nc1nc(C)c(CCCOc2ccc([N+](=O)[O-])cc2)c(Cl)n1,12.2%
14,O=c1[nH]c2cc([N+](=O)[O-])ccc2c2ccc(Cl)cc12,27.6%
15,CSc1nc(N)c(NS(=O)(=O)c2ccc([N+](=O)[O-])cc2)c(=O)[nH]1,14.1%
16,COc1cc2c3c(c1OC)-c1cc4c(cc1CC3(C#N)N(C(=O)c1ccccc1)CC2)OCO4 (stereo not given),26.1%
17,CN1CCN(C(=O)NC(C)(C)C)CC1,-17.7%
18,COC(=O)C1(Cc2ccc3c(c2)CCC3)Cc2cc3c(cc2C1)CCC3,-21.6%
19,CCOC(=O)/C=C(/C)c1ccccc1,3.1%
20,CNc1ncn(-c2c(C)cccc2C)c(=O)n1,4.05%
